# Test results from PubChem BioAssay AID624202 (National Center for Advancing Translational Sciences (NCATS), 2012).
# In all, about 380,000 compounds went through this assay and about 4,000 (1.1%) were called active. Inconclusive results (about 3%) are left out. Calls come from the whole dose curve; as a rule, active = well fitted activation curve with a large enough effect; inconclusive = small, poorly fitted or top-dose-only effect; inactive = no such curve, though single readings can be large or run the other way. Only a selection was taken, and actives are over-represented in it overall.
# Assay: qHTS Assay to Identify Small Molecule Activators of BRCA1 Expression; note: nearly all actives have a fitted effect of over 80% in size
# Conditions: MCF7-BRCA1-FFLuc reporter, luminescence, 48 h; series mostly up to 46.1 µM; activation: at the top concentration
# Procedure, shortened: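 MCF7 cells carrying a BRCA1-firefly luciferase reporter (2000 cells/well, phenol-red free MEM) were attached for 2 h at 37 °C, then given compounds for 48 h. Luminescence was read 15 min after luciferase reagent; activity normalized to genistein (10 microM) and DMSO.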
# Potency is the fitted concentration of half-maximal effect.
Compound,activation,Potency
COc1cc(SC)ccc1C(=O)NCCOc1ccccc1Cl,,7.94 µM (active)
CCOC(OCC)c1ccc(/C=C\c2nccc(N)n2)cc1,,3.16 µM (active)
O=C(Cn1nc(CNc2ccc(Cl)cc2)[n+]2c1CCCCC2)c1ccc(Cl)cc1,-38.8% (inactive),
COc1ccc2[nH]c3c(c2c1)CCN(C(=O)CCC1CCCC1)C3c1ccc(F)cc1 (stereo not drawn),-14.9% (inactive),
CSc1ccc(/C=C2\NC(=O)NC2=O)cc1,84.5% (inactive),
O=C(CNC(=O)c1ccco1)NNC(=O)c1ccc(Br)cc1,-2.34% (inactive),
CCc1ccc(CNC(=O)c2cc3c(=O)n(CC)c4ccccc4c3s2)cc1,-26.6% (inactive),
COCC1CCCCN1C(=O)c1cc(COc2ccc(C)c(C)c2)on1 (stereo not drawn),,11.2 µM (active)
CCOC(=O)c1c(NC(=O)C2CC=CCC2C(=O)O)sc(C)c1CC (stereo not drawn),3.34% (inactive),
Cc1ccc(-c2noc(CSc3nnc(-c4ccc(Cl)cc4)n3C)n2)cc1,3.58% (inactive),
Cc1cccc(NC(=O)COc2ccc(Br)cc2C)n1,-19.3% (inactive),
COc1ccccc1NC(=O)Cn1cnc2ccc(S(=O)(=O)N3CCC(C)CC3)cc2c1=O,-3.73% (inactive),
CCN1CC(CN(C)Cc2nc(-c3ccc(Cl)cc3)no2)CC1=O (stereo not drawn),-7.51% (inactive),
COc1ccc(C2=Nc3cc(C)ccc3OC2)cc1,,11.2 µM (active)
Cc1ccc(NC(=O)c2ccco2)cc1,,7.94 µM (active)
CCN(C(=O)CSc1nnc(-c2ccncc2)o1)c1ccccc1,7.95% (inactive),
CCN(CC)CCNC(=O)c1cc2c(=O)oc3ccc(C)cc3c2s1,6.45% (inactive),
COc1cccc(Nc2nc(N)c([N+](=O)[O-])c(NCc3ccco3)n2)c1,0.078% (inactive),
O=C(C1CCCN(S(=O)(=O)c2cccc3nonc23)C1)N1CCN(c2ccccc2F)CC1 (stereo not drawn),20% (inactive),
Cc1cccc(OCCSc2nc3ccccc3n2CC(=O)N2CCCCC2)c1C,-0.0666% (inactive),
COc1cccc(NC(=O)CSc2nnc(-c3cccnc3)o2)c1,-36.4% (inactive),
O=C(NCc1csc(-c2cccs2)n1)C1CC1,,11.2 µM (active)
O=C(Nc1ccc(CSc2ccccc2)cc1)c1ccc(CN2CCOCC2)cc1,-37.6% (inactive),
O=C(Nc1ccccc1C(=O)N1CCCCC1)c1ccco1,6.82% (inactive),
COC(=O)C1=C(c2ccccc2)c2ccccc2S(=O)(=O)N1CC(=O)Nc1ccccc1C(F)(F)F,-3.16% (inactive),
COc1ccc(CCNC(=O)C(=O)Nc2ccc3nc4n(c(=O)c3c2)CCCCC4)cc1OC,42.2% (inactive),

Compound,activation,Potency
CCn1nnnc1SCC(=O)Nc1ccc(N(C)C)cc1,70.3% (inactive),
Cc1ccc(N2CCN(C(=O)CCc3c(C)nc4c(c3C)c(=O)n(C)c(=O)n4C)CC2)c(C)c1,-5.92% (inactive),
Cc1ccccc1-n1c(=O)c2ccccc2n(Cc2ccc(F)cc2)c1=O,1.73% (inactive),
COc1ccccc1CNS(=O)(=O)c1cc(Br)cc2c1N(C(C)=O)C(C)C2 (stereo not drawn),-12.5% (inactive),
Cc1ccc(-c2nc(C#N)c(NCCCn3ccnc3)o2)cc1,,4.47 µM (active)
O=C(Nc1ccccc1)c1ccc2c(c1)OCCCO2,,12.6 µM (active)
COc1ccc(-c2nnc(SCC(=O)Nc3ccccc3C)o2)cc1OC,0% (inactive),
CC1CCN(CC(=O)c2c[nH]c3ccccc23)CC1,6.76% (inactive),
CCOc1ccc(C(=O)CCN2CCOCC2)cc1,-34.5% (inactive),
COc1ccc(-c2noc(CSc3nc4ccc(C)cc4[nH]3)n2)cc1,-20.9% (inactive),
CCOC(=O)c1ccc(NC(=O)CCn2cnnn2)cc1,-5.89% (inactive),
CCOC(=O)c1sc(N)c(C#N)c1COC(=O)C1=COCCO1,-3.85% (inactive),
COc1cc(OC)c(N(C)C(=O)c2cc3c(=O)oc4ccccc4c3s2)cc1Cl,0.945% (inactive),
Cc1ccc(-c2nnc(CN3CCN(C)CC3)o2)cc1,-2.44% (inactive),
Cc1ccc(OCC(=O)OCc2cc(=O)n3nc(C4CC4)sc3n2)cc1,0% (inactive),
COc1ccc2c(c1)c(N1CCCC1=O)c(C(=O)Nc1ccccc1C(F)(F)F)n2C,-15.9% (inactive),
Cc1ccc(-n2c(C)cc(/C=C(\C#N)C(=O)NCC3CCCO3)c2C)cc1 (stereo not drawn),,2.51 µM (active)
CCc1ccc(NC(=O)Nc2ccncc2)cc1,,10 µM (active)
COc1ccc(C(=O)Nc2ccc(F)cc2F)cc1,,6.31 µM (active)
COc1ccc(-n2ccnc(NCCc3ccc(Cl)cc3)c2=O)cc1OC,-20.9% (inactive),
COCCN(C(=O)C(C)C)c1nnc(-c2ccc(C(C)(C)C)cc2)s1,11.9% (inactive),
CCc1nnc(NC(=O)c2cccs2)s1,,12.6 µM (active)
Cc1cc(F)ccc1NS(=O)(=O)c1ccc(-n2cccn2)cc1,-23.9% (inactive),
Cc1cc(NC(=O)COC(=O)/C=C/c2ccc(C)o2)no1,-15.1% (inactive),
COc1ccc(-n2nnc(-c3nsc(NC(=O)c4ccc(C)c(C)c4)n3)c2C)cc1Cl,-0.247% (inactive),
Cc1c(C)c(C)c(S(=O)(=O)NCCc2ccccn2)c(C)c1C,-0.0453% (inactive),

Compound,activation,Potency
COCc1cc(C)n(CC(=O)NCC2CCCO2)c(=O)c1C#N (stereo not drawn),-1.54% (inactive),
CCCN(CCC)S(=O)(=O)c1ccc(C(=O)Nc2sc3c(c2C(=O)OC)CCN(CC)C3)cc1,-3.04% (inactive),
O=C(NC(Cc1c[nH]c2ccccc12)C(=O)N/N=C/c1ccc(Br)cc1)c1cccs1 (stereo not drawn),-83.7% (inactive),
S=c1[nH]nc(Nc2ccccc2)s1,29.3% (inactive),
CCN(CC)C(=O)c1sc2nc(-c3ccccc3)ccc2c1N,,2.24 µM (active)
O=C(Cn1c(=O)n(Cc2cccs2)c(=O)c2cccnc21)Nc1ccc(F)cc1,-25.9% (inactive),
Cc1c(C(=O)NCCCc2ccccc2)cccc1[N+](=O)[O-],-6.52% (inactive),
COc1cc2nc(SCC(=O)Nc3ccccc3F)n3nc(-c4ccccc4)nc3c2cc1OC,0% (inactive),
COc1ccc(-c2cc(NCc3ccc(F)cc3)n3cnnc3n2)cc1,11.7% (inactive),
COc1ccc2[nH]cc(CCN3C(=O)c4ccc(C(=O)O)cc4C3=O)c2c1,,10 µM (active)
COc1cc(-c2noc(-c3ccc(N4CCCC4)c([N+](=O)[O-])c3)n2)cc(OC)c1OC,1.9% (inactive),
CCC(CC)c1nnc(NC(=O)C2CCN(C(=O)c3ccco3)CC2)s1,-18.7% (inactive),
COc1ccccc1CNC(=O)CCCCn1c(=O)c2ccccc2n(CC(=O)Nc2cc(Cl)ccc2C)c1=O,-20.3% (inactive),
c1ccc(Cn2nnc3c(N4CCCCC4)ncnc32)cc1,32% (inactive),
CCOC(=O)CSc1nnc(CNc2ccc(F)cc2)o1,-0.722% (inactive),
Cc1cc(C)cc(NC(=O)NC2CCCCCCC2)c1,32.7% (inactive),
CC(=O)C1=C(C)NC(=O)NC1c1ccc2c(c1)OCO2 (stereo not drawn),-1.73% (inactive),
COc1cc(OC)c(C2C=C(C(=O)O)Nc3ncnn32)cc1OC (stereo not drawn),10.8% (inactive),
Cc1cc(/C=C2/SC(=O)N(CC(=O)N3CCCC3)C2=O)ccc1N1CCOCC1,24.6% (inactive),
COc1cc(OC)c(OC)cc1/C=C1\C=Cc2ccccc21,-1.54% (inactive),
COC(=O)c1ccccc1NC(=O)c1cnn(-c2ccc(F)cc2)c1-n1cccc1,-37% (inactive),
CCc1nnc(NC(=O)CCC(=O)NCc2ccccc2OC)s1,0.553% (inactive),
Cc1ccc(-c2nn3c(=O)cc(CN4CCN(S(=O)(=O)c5ccc(Cl)cc5)CC4)nc3s2)cc1,8.18% (inactive),
Cc1cccc(NC(=O)c2nnn(CC(=O)Nc3ccc(C(C)C)cc3)c2N)c1C,72.2% (inactive),
O=C(Nc1ccc2nc(SCCOc3ccccc3)sc2c1)c1ccco1,0% (inactive),
COc1ccccc1C1C(C(=O)N2CCCCC2)=C(C)Nc2nc3ccccc3n21 (stereo not drawn),1.14% (inactive),

Compound,activation,Potency
CC1(C)CCc2cc(S(=O)(=O)N3CCN(c4nc(-c5cccs5)nc5ccccc45)CC3)ccc2O1,13.7% (inactive),
CN(C)C(CNC(=O)c1cc2ccccc2o1)c1ccccc1 (stereo not drawn),-8.03% (inactive),
Cc1ccc(-c2noc(-c3ccccc3C(=O)NCC3CCCO3)n2)cc1 (stereo not drawn),10.2% (inactive),
Oc1ccc(-c2cccc(-c3ccc(O)cc3)c2)cc1,,10 µM (active)
COc1ccc(Cn2c(=O)[nH]c3cc(C(=O)N4CCN(C(=O)c5ccco5)CC4)ccc3c2=O)cc1,-22.8% (inactive),
Cc1ccc(S(=O)(=O)c2nc(NCCCn3ccnc3)sc2Cl)cc1,-18.5% (inactive),
COc1ccccc1-c1c(C)nn2c(C)c(C(C)=O)cnc12,0.312% (inactive),
CCc1nnc(NC(=O)/C=C/c2ccc(C)o2)s1,,11.2 µM (active)
C=CCn1c(SCc2nnc(-c3ccccc3)o2)nnc1C(O)c1ccccc1 (stereo not drawn),1.72% (inactive),
COc1cc(-c2nnc(NC(=O)C3=COCCO3)o2)cc(OC)c1OC,-6.67% (inactive),
CNC(=O)c1sc(Nc2ccc(OCc3ccccc3)cc2)nc1C,-32.3% (inactive),
Cc1csc(NCC(=O)c2c[nH]c3ccccc23)n1,14% (inactive),
O=C(Cc1ccc(F)cc1)N/N=C/c1ccc2c(c1)OCO2,,3.98 µM (active)
CN(C)Cc1cn(-c2ccccc2)nc1-c1ccccc1,14.5% (inactive),
CCOc1ccccc1NC(=O)C1=C(C)Nc2ncnn2C1c1ccc(NC(C)=O)cc1 (stereo not drawn),-11.2% (inactive),
Cc1ccc(-c2ccc(C3=CC(=O)CC(C)(C)C3=O)cc2)cc1,,2.24 µM (active)
O=C(Nc1ccc(O)cc1)c1ccc(NC(=O)c2ccco2)cc1,,3.16 µM (active)
CC(C)c1ccc(NC(=O)Cn2c3ncccc3c(=O)n2-c2ccccc2)cc1,0% (inactive),
c1ccc(-c2ccc(OCCN3CCOCC3)cc2)cc1,,11.2 µM (active)
COc1ccc(CCNC(=O)CCCCn2c(=O)c3ccccc3n(Cc3ccccc3)c2=O)cc1OC,0% (inactive),
CC(C)c1ccc(C(=O)NCCCc2ccccc2)cc1,,10 µM (active)
CCC(=O)N1CCc2cc(CNC(=O)Nc3ccccc3Cl)ccc21,0% (inactive),
CC1(C)CC(=O)c2cc(C(=O)NCc3ccccc3)c(=O)[nH]c2C1,0% (inactive),
O=C(NCc1ccccc1)C1CCN(S(=O)(=O)c2ccc3[nH]c(=O)ccc3c2)CC1,-1.38% (inactive),
Cc1[nH]c2ccccc2c1C(c1ccccc1)c1cccs1 (stereo not drawn),-62.9% (inactive),
